Consider 21 compounds from PubChem BioAssay (NCATS).

Assay [1] deals with Glutathione peroxidase 1 (Homo sapiens) (UniProt P07203). Briefly: Primary qHTS Assay for Inhibitors of Recombinant Selenoprotein Glutathione Peroxidase 1 (GPX1) (AID 1845191). Further: nearly all actives have a fitted effect of over 65% in size. On activity, negative = inhibition: on the % scale 0 is the no-effect control and ±100 the full control effect. In short, it runs like this: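 GPX1 10 nM, GR 100 nM, GSH 1 mM, NADPH 0.5 mM, CHP 0.5 mM (final). 30-min cpd preincubation, RT. Ex340/Em450 read t=0, t=15 min.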
On the technique in general: In qHTS, concentration-response curves come from the screen itself.

Assay [2] addresses Phospholipid hydroperoxide glutathione peroxidase GPX4 (Homo sapiens) (UniProt P36969). The assay is described as follows: Primary qHTS Assay for Inhibitors of Recombinant Selenoprotein Glutathione Peroxidase 4 (GPX4) (AID 1845192). Further: nearly all actives have a fitted effect of over 65% in size. On activity change, negative = inhibition: series mostly up to about 50 µM; on the % scale 0 is the no-effect control and ±100 the full control effect. In short, it runs like this: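 qHTS, GR-coupled: GPX4 200 nM + cpd 30 min RT → GSH 1 mM, NADPH 0.5 mM, GR 100 nM → CHP 0.5 mM start; fluor 340/450 at t0 and t15 min; no-enzyme wells as control.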

In assay [3] the target is Luciferin 4-monooxygenase (Photinus pyralis) (UniProt P08659). The assay is described as follows: Primary firefly luciferase (FLuc) qHTS assay for identification of artifact compounds. (AID 1845220). Further: nearly all actives have a fitted effect of over 60% in size. Further: potency means the concentration at half of the fitted maximal effect.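 On activity change, negative = inhibition: series mostly up to about 54 µM; plate controls were DMSO vehicle for no effect and no enzyme for full effect.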 In short, it runs like this: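 qHTS, 15 min compound preincubation with substrate (10 uM luciferin, 10 uM ATP) at RT, then 10 nM FLuc; 5 min; luminescence; % inhibition vs no-enzyme/DMSO controls, 4-parameter Hill fit.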

A short description of assay [4]: Primary fluorescence-based thiol-reactive (MSTI) qHTS assay for identification of artifact compounds. (AID 1845221). Further: nearly all actives have a fitted effect of over 65% in size. Further: potency means the concentration at half of the fitted maximal effect.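 On activity change, negative = thiol reactive: series mostly up to about 54 µM; thiol-reactive compounds lower the probe fluorescence signal.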 In outline: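 MSTI probe at 4 uM final in 2% DMSO/PBS pH 7.4; compounds, 1 h at room temperature in dark. Fluorescence Ex/Em 525/598 nm, normalised to Acetyl-MSTI and MSTI, fitted to 4-parameter Hill.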
Assay [5] has as its system Nanoluciferase (engineered Oplophorus gracilirostris luciferase). Briefly: Primary Nanoluciferase (NLuc) qHTS assay for identification of artifact compounds. (AID 1845222). Further: series mostly up to about 54 µM. In outline:
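Luminescence read-out of secreted NLuc in S16 cell conditioned medium (1:55); compounds tested with 15 min RT preincubation, then Nano-Glo substrate 1:100, 5 min. % inhibition vs no-enzyme and DMSO controls, 4-parameter Hill fit.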

The nature of assay [6]: Primary redox qHTS assay for identification of artifact compounds. (AID 1845223).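 Further: 0% = DMSO and 100% = reference compound.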 In short, it runs like this: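 Redox-cycling detection via DTT (250 uM final) oxidation coupled to Amplex Red (25 uM)/HRP (250 mU/mL) in HBSS. 15 min preincubation plus 30 min after DTT, room temperature. Ex/Em 525/598 nm; 4-parameter Hill fit against DMSO and 10 uM DA3003.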

A number with no mark means an inactive call. Inconclusive results are not listed. The source made the active and inactive calls. The call rests on the fitted dose curve; in most records, active means well fitted curve in the direction sought with a large enough effect; inconclusive means small, poorly fitted or top-dose-only effect, or another doubt; inactive means no such curve, though single readings can be large; an effect the other way counts as inactive or inconclusive.

Chain of Glutathione peroxidase 1 (Homo sapiens) (P07203 whole entry, looked up): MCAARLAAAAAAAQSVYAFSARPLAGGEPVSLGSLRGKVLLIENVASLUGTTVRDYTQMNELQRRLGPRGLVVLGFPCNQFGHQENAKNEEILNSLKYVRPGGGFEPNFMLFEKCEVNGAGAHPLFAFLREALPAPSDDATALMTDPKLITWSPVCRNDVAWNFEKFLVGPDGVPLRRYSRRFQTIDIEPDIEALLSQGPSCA
Chain of Phospholipid hydroperoxide glutathione peroxidase GPX4 (Homo sapiens) (P36969 whole entry, looked up): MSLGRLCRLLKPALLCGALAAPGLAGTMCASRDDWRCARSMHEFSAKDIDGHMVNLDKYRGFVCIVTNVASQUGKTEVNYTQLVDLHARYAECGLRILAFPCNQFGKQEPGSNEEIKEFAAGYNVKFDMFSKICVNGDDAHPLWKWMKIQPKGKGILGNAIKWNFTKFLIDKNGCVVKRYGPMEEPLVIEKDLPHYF

Consider `Cn1cc(-c2c[nH]c3ncnc(N4CCOCC4)c23)cn1`, for which the Potency entry in assay [1], in assay [2], in assay [3], in assay [4], in assay [5] and in assay [6] was “inactive” in each case.

For the compound `O=C(NC/C=C/CN1CCN(c2cccc(Cl)c2Cl)CC1)c1ccc(-c2ccccn2)cc1`, the Potency result in assay [1], in assay [2], in assay [3], in assay [4], in assay [5] and in assay [6] was “inactive” in each case.

Take `CC1=CC(=O)CC(C)(C)C1CCC(C)O[C@@H]1O[C@H](CO)[C@@H](O)[C@H](O)[C@H]1O` (stereo partly specified): the Potency result in assay [1], in assay [2], in assay [3], in assay [5] and in assay [6] was “inactive” in each case. In addition, the Potency in assay [4] is 9.27 µM (active).

For `Cc1cc(-c2nncc3c(C(C)(C)C)c(OCc4ncnn4C)nn23)no1`, the Potency entry in assay [1], in assay [2], in assay [3], in assay [4], in assay [5] and in assay [6] was “inactive” throughout.

For `CC(C)CC[C@@H](O)[C@](C)(O)[C@H]1CC[C@@]2(O)C3=CC(=O)[C@@H]4C[C@@H](O)[C@@H](O)C[C@]4(C)[C@H]3CC[C@]12C`, the Potency entry in assay [1], in assay [2], in assay [3], in assay [4], in assay [5] and in assay [6] was “inactive” each time.

With `CC1=C2C[C@@]3(C)C(CCC[C@@H]3C)C(O)C2(O)OC1=O` (stereo partly specified), the Potency result in assay [1], in assay [2], in assay [3], in assay [4], in assay [5] and in assay [6] was “inactive” each time.

`CC1(C)CC[C@]2(C(=O)O)CC[C@]3(C)C(=CCC4[C@@]5(C)C[C@H](O)[C@H](O[C@@H]6O[C@H](CO)[C@@H](O)[C@H](O)[C@H]6O)[C@@](C)(CO)C5[C@H](O)C[C@]43C)[C@@H]2C1` (stereo partly specified): the Potency result in assay [1], in assay [2], in assay [3], in assay [4], in assay [5] and in assay [6] was “inactive” throughout.

In the case of `CNc1nc(Cc2ccccc2)nc2c1CCNC[C@@H]2C`, the Potency entry in assay [1], in assay [2], in assay [3], in assay [4], in assay [5] and in assay [6] was “inactive” each time.

For `Cc1occc(=O)c1O[C@@H]1O[C@H](COC(=O)CC(C)(O)CC(=O)O)[C@@H](O)[C@H](O)[C@H]1O` (stereo partly specified), the Potency result in assay [1], in assay [2], in assay [3], in assay [4], in assay [5] and in assay [6] was “inactive” each time.

Take `COC(=O)C1=COC(O[C@@H]2O[C@H](COC(=O)/C=C/c3ccc(O)cc3)[C@@H](O)[C@H](O)[C@H]2O)C2C(CO)=CCC12` (stereo partly specified): the Potency result in assay [1], in assay [2], in assay [3], in assay [4], in assay [5] and in assay [6] was “inactive” each time.

On to `C/C=C(\C)C(=O)OC[C@H]1O[C@@H](O[C@H]2[C@@H](O[C@H]3O[C@H](CO)[C@@H](O)[C@H](O)[C@H]3O[C@@H]3O[C@H](CO)[C@@H](O)[C@H](O)[C@H]3O)O[C@H](COC(=O)/C(C)=C/C)[C@@H](O)[C@@H]2O)[C@H](O)[C@@H](O)[C@@H]1O`, for which the Potency entry in assay [1] and in assay [2] was “inactive” each time. The activity change, negative = inhibition in assay [3] is 3.78% [at 11.6 µM]. In addition, the activity change, negative = thiol reactive in assay [4] was -18.3% [at 11.5 µM]. Further, the activity, negative = inhibition in assay [5] was -0.032% [at 11.6 µM]. Moreover, the redox activity (% of DA3003) in assay [6] is -4.48% [at 11.5 µM].

Turning to `C=C1C(OC(C)=O)CCC2(C)CC3(O)OC(=O)C(C)=C3CC12` (stereo unspecified), the Potency result in assay [1], in assay [2], in assay [3], in assay [4], in assay [5] and in assay [6] was “inactive” in each case.

As to `CC(=O)OC(C)(C)/C=C/C(=O)[C@](C)(O)C1[C@H](O)C[C@@]2(C)[C@@H]3CC=C4[C@@H](C[C@H](O[C@@H]5O[C@H](CO)[C@@H](O)[C@H](O)[C@H]5O)C(=O)C4(C)C)[C@]3(C)C(=O)C[C@]12C` (stereo partly specified), the Potency entry in assay [1], in assay [2], in assay [3], in assay [4], in assay [5] and in assay [6] was “inactive” throughout.

Turning to `N#CC1C(=O)N=C(c2cc(Cl)ccc2O)C=C1c1cc(OCc2ccccc2)cc(OCc2ccccc2)c1` (stereo unspecified), the Potency result in assay [1], in assay [2], in assay [3], in assay [4], in assay [5] and in assay [6] was “inactive” each time.

For `O=C(Nc1ccn(Cc2c(F)cccc2C(F)(F)F)n1)c1c(F)cccc1F`, the Potency entry in assay [1] and in assay [2] was “inactive” in each case. In addition, the outcome in assay [3] is “inactive [at 11.6 µM]”. For the same compound, the activity change, negative = thiol reactive in assay [4] was 27.2% [at 11.5 µM]. Also, the activity, negative = inhibition in assay [5] was 3.13% [at 11.6 µM]. The redox activity (% of DA3003) in assay [6] is -0.702% [at 11.5 µM].

`NC(=O)[C@@H]1CC[C@H](c2ccc(OCc3ccccc3F)cc2)N1`: the Potency entry in assay [1], in assay [2], in assay [4], in assay [5] and in assay [6] was “inactive” in each case. For the same compound, the Potency in assay [3] was 10.7 µM (active).

As for `C[C@H]1[C@H](C)CC[C@]2(C(=O)O)CC[C@]3(C(=O)O)C(=CCC4[C@@]5(C)CC[C@H](O[C@@H]6O[C@@H](C)[C@H](O)[C@@H](O)[C@H]6O)C(C)(C)C5CC[C@]43C)[C@H]12` (stereo partly specified), the Potency result in assay [1], in assay [2], in assay [3], in assay [4], in assay [5] and in assay [6] was “inactive” throughout.

On to `Cc1ccc(C)c(S(=O)(=O)n2cnc3ccccc32)c1`, for which the Potency entry in assay [1], in assay [2], in assay [3], in assay [4], in assay [5] and in assay [6] was “inactive” in each case.

As to `C=C1CCC2[C@](C)(CO)CCC[C@@]2(C)[C@@H]1CCC1=CCOC1=O` (stereo partly specified), the Potency entry in assay [1], in assay [2], in assay [3], in assay [4], in assay [5] and in assay [6] was “inactive” in each case.

Turning to `C/C=C(/C)C(=O)O[C@@H]1C[C@@H](OC(=O)/C(C)=C\C)[C@@]2(C)C3C(=O)C=C(C)C2C3C1(C)C`, the Potency entry in assay [1], in assay [2], in assay [3], in assay [4], in assay [5] and in assay [6] was “inactive” in each case.

For `CC(=O)OC1C(O)/C(C)=C\C2C(OC(=O)c3ccccc3)C(C)CC2(OC(C)=O)C(OC(C)=O)C(C)/C=C/C(C)(C)C1OC(C)=O` (stereo unspecified), the Potency entry in assay [1], in assay [2], in assay [3], in assay [4], in assay [5] and in assay [6] was “inactive” throughout.
